Data from the supplement of paper PMC9925115.
Where “and” joins values, the source holds several entries; their conditions need not be identical. Equal entries are not always repeated.

tested on: FLX1 + dox-induced PRKAR1A G325D; test: difference in log2 fold change of viability vs plate median (dox-induced PRKAR1A G325D minus uninduced); higher = compound less effective when PKA is inhibited; conditions: concentration: not stated (2 or 5 uM); 5 days
Description: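 For each plate a log2 fold change vs the plate median was derived, and the values without dox were subtracted from those with dox, averaged over three biological replicates.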

SMILES | difference in log2 fold change of viability
C#Cc1cccc(Nc2ncnc3cc4c(cc23)OCCOCCOCCO4)c1 [Icotinib] | -0.163
CN1CCN(c2ccc3nc(-c4c(N)c5c(F)cccc5[nH]c4=O)[nH]c3c2)CC1 [Dovitinib (TKI-258, CHIR-258)] | 0.0764
COc1cccc2cc(-c3nc([C@H]4CC[C@H](C(=O)O)CC4)n4ncnc(N)c34)[nH]c12 | 0.812
NC(=O)c1ncn([C@@H]2O[C@H](CO)[C@@H](O)[C@H]2O)c1N [AICAR (Acadesine)] | -0.0733
O=c1ncn2nc(Sc3ccc(F)cc3F)ccc2c1-c1c(Cl)cccc1Cl | 2.06
CCn1c(=O)c(-c2ccc(-c3cncs3)cc2Cl)cc2cnc(Nc3ccc(N4CCN(C)CC4)cc3)nc21 | -0.943
O=C1NC(=O)/C(=C/c2ccc(-c3ccc(F)cc3O)o2)S1 | -0.649
Nc1cccc(-c2cc3c(Oc4cccc(O)c4)ncnc3[nH]2)c1 | -0.478
Fc1cc(-c2cccc3ncc(-c4cnn(C5CCNCC5)c4)nc23)cc(F)c1CN1CCOCC1 | 0.246
O=c1c(-c2ccc(O)cc2)coc2cc(O)cc(O)c12 [Genistein] | 0.126
COc1ccc(S(=O)(=O)N(CCO)c2ccccc2CN(C)C/C=C/c2ccc(Cl)cc2)cc1 [KN-93 Phosphate] | 0.66
FC(F)c1nc2ccccc2n1-c1nc(N2CCOCC2)nc(N2CCOCC2)n1 | 0.435
Cc1c(NC(=O)OC[C@@H]2COCCN2)cn2ncnc(Nc3ccc4c(cnn4Cc4cccc(F)c4)c3)c12 | -0.034
CS(=O)(=O)N1CCc2c(-c3cnc(N)nc3)nc(N3CCOCC3)nc21 | 0.207
CN(c1ncccc1CNc1nc(Nc2ccc3c(c2)CC(=O)N3)ncc1C(F)(F)F)S(C)(=O)=O | 0.235 and 0.428
O=C1Nc2ccccc2/C1=C1/Nc2ccccc2C1=O [Indirubin] | 0.211
Cc1ccc(NC(=O)c2cccc(N(C)C)c2)cc1NC(=O)c1ccc(O)cc1 | 0.402
Cc1ccc(C(=O)Nc2ccc(CN3CCN(C)CC3)c(C(F)(F)F)c2)cc1C#Cc1cnc2[nH]ncc2c1 [GZD824 Dimesylate] | 0.11
C=CC(=O)Nc1cc(Nc2nccc(-c3cn(C)c4ccccc34)n2)c(OC)cc1N(C)CCN(C)C [Osimertinib (AZD9291)] | -0.173
C[C@@H]1COC(Nc2ccc3ncnc(Nc4ccc(OCc5nccs5)c(Cl)c4)c3c2)=N1 [Varlitinib] | -0.557

SMILES | difference in log2 fold change of viability
Cn1cc(C2=C(c3ccc(Cl)cc3Cl)C(=O)NC2=O)c2ccccc21 | 0.189
COc1cc(F)c(F)c(Nc2ccc(I)cc2F)c1NS(=O)(=O)C1(C[C@H](O)CO)CC1 [Refametinib (RDEA119, Bay 86-9766)] | 0.183
C=CC(=O)Nc1cccc(Oc2nc(Nc3ccc(N4CCN(C)CC4)cc3OC)ncc2Cl)c1 | -1.14
Cc1[nH]c(/C=C2\C(=O)Nc3ccc(S(=O)(=O)Cc4c(Cl)cccc4Cl)cc32)c(C)c1C(=O)N1CCC[C@@H]1CN1CCCC1 | -0.266
O=C1c2ccc(Nc3ccc(F)cc3F)cc2CCc2ccc(OC[C@H](O)CO)cc21 [Skepinone-L] | 0.71
Cc1cc(C(=O)NOCCO)c(Nc2ccc(I)cc2F)n(C)c1=O | -0.818
Cc1c(F)cc(C(=O)NC2CC2)cc1-c1ccc(C(=O)NCC(C)(C)C)cn1 | -0.0149
Cc1cnc(Nc2ccc(OCCN3CCCC3)cc2)nc1Nc1cccc(S(=O)(=O)NC(C)(C)C)c1 | -0.00786
Oc1ccc(Nc2nc(-c3ccc(Cl)cc3)cs2)cc1 | -0.56
Cn1cnc(N)c2ncnc1-2 [3-Methyladenine (3-MA)] | 0.548
CN1CCN(C2CCN(C(=O)Nc3cc(Oc4ccc(NC(=O)C5(C(=O)Nc6ccc(F)cc6)CC5)c(F)c4)ccn3)CC2)CC1 [Golvatinib (E7050)] | 0.0894
N#Cc1c(O)c2c(-c3ccc(-c4ccccc4O)cc3)csc2[nH]c1=O | 0.134
C[C@H]1[C@H](C)CC[C@]2(C(=O)O)CC[C@]3(C)C(=CC[C@@H]4[C@@]5(C)C[C@@H](O)[C@H](O)[C@@](C)(CO)[C@@H]5CC[C@]43C)[C@H]12 [Asiatic Acid] | -0.0847
COc1ncc(-c2ccc3nccc(-c4ccnnc4)c3c2)cc1NS(=O)(=O)c1ccc(F)cc1F | 0.179
COc1c(C)c(C(=O)c2ccc(N)c(C(=O)O)c2)n2ccccc12 | 0.093
O=C(O)[C@]1(Cc2cccc(Nc3nccs3)n2)CC[C@@H](Oc2cccc(Cl)c2F)CC1 | -0.795
CNC(=O)c1cc(COc2nnc(Nc3ccc(Cl)cc3)c3ccoc23)ccn1 [Telatinib] | 0.0582
CCCS(=O)(=O)Nc1ccc(F)c(C(=O)c2c[nH]c3ncc(Cl)cc23)c1F | 0.333
COc1cc2nccc(Oc3ccc(NC(=O)Nc4cc(C)on4)c(Cl)c3)c2cc1OC [Tivozanib (AV-951)] | -0.0533
COc1cc2c(Nc3ccc(NC(=O)c4ccccc4)cc3)ncnc2cc1OCCCN1CCOCC1 | 0.301
